These results are taken from PubChem BioAssay AID651692 (Broad Institute, 2012).

Potency and affinity values are given separately. The source made the active and inactive calls.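 How the source made its calls: active means fitted half-maximal concentration for loss of cell signal no higher than twice the top valid tested concentration; inconclusive means flat curve at 30 to 70% inhibition, or poor fit; inactive means flat within 30%, signal rise, or potency above limit.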

The nature of this experiment: cytotoxicity toward MDA-MB-231 breast cancer cells – cell-based, CellTiter-Glo luminescence, cherry-pick, cytotoxicity control for RAD54 inhibitor project, dose response (AID 651692).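 Further: more negative values mean stronger loss of viable cell signal.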 The conditions noted are these: MDA-MB-231 viability, 24 h; series mostly up to 26 µM. For orientation: ATP-based viability assays read luminescence as a measure of living cells.
`COc1ccc2oc3cc(NCCN(C)C)ccc3c(=O)c2c1`: the molecule was classed as inactive.
For `Cc1cccc(-c2cc(N3CCCN(C)CC3)n3nccc3n2)c1` the value was “inactive”.
For `NCc1csc(Nc2nncc3ccccc23)n1` the value was “inactive”; for `Cc1ccc2nc3c(cc(C(=O)NCCN4CCOCC4)c(=N)n3CCCN3CCOCC3)c(=O)n2c1`, “inactive”; for `CN1CCN(c2ccc(Nc3ccnc4cc(Cl)ccc34)cc2)CC1`, “inactive”.
Turning to `CC(=O)Nc1cc(-c2cccc(C(=O)NCCN(C)C)c2)cn2c(-c3ccc(S(C)(=O)=O)cc3)cnc12`, the call was inactive.
For `CCOC(=O)c1cnc2c(ccc3ccccc32)c1NCCN(C)C` the value was “inactive”.
Under `CN(C)CCCNc1nc2cc(-c3ccc4c(ccn4C)c3)sc2c(=O)n1C` stands “inactive”.
In the case of `CCCCN(CC)CCNC(=O)c1cc2c(=O)n(C)c3ccccc3c2n1C`, the result was inactive.
Under `CNC(C)C#Cc1ccc2oc3cccc(OC)c3c(=O)c2c1` (centres undefined) stands “inactive”; under `CC(C)N1CCc2c(sc(NC(=O)c3ccc(C(=O)c4ccccc4)cc3)c2C(N)=O)C1`, “inactive”; under `CCOC(=O)c1[nH]c2cc3c(cc2c1CCCN1C(=O)c2ccccc2C1=O)OCCO3`, “inactive”.
For the molecule `Cc1cccn2c(=O)c3cc(C(=O)NCCN4CCOCC4)c(=N)n(CCN4CCOCC4)c3nc12`, the molecule was classed as inactive.
For `Cc1c(O)c(CN(C)C)cc2c1oc(=O)c1ccccc12` the value was “inactive”; for `COC(=O)C1=C(C)Nc2nc3ccccc3n2C1c1ccccc1F` (centres undefined), “inactive”.
Under `COc1ccc2nc3cc(Cl)ccc3c(Nc3cc(CN4CCCC4)c(O)c(CN4CCCC4)c3)c2n1` stands “inactive”; under `COc1ccccc1C(=O)C(O)c1ccccc1OC` (centres undefined), “inactive”.
Under `Cc1ccc2c(c1)c1nc3ccccc3nc1n2CCN1CCOCC1` stands “inactive”; under `Cc1ccc(S(=O)(=O)N2CCOCC2)c(C)c1NS(C)(=O)=O`, “inactive”; under `CCOC(=O)c1cnc2c(C)cccc2c1NCCCN1CCOCC1`, “inactive”.
Consider `CN1CCN(c2nc(-c3ccncc3)nc3ccccc23)CC1`, for which the result was inactive.
For `COc1ccc(OC)c(Nc2nc(NCCCN(C)C)nc(N)c2[N+](=O)[O-])c1` the value was “inactive”.
For the molecule `CCCN(CCC)CCCNC(=O)c1cc2cc3ccc(OC)cc3nc2o1`, the molecule was classed as inactive.
For `CCCN1CCN(C(=S)Nc2ccc3nc(N4CCN(CC)CC4)cc(C)c3c2)CC1` the value was “inactive”; for `COc1cc2sc3cc(NCC[C@@H]4CCCN4C)ccc3c(=O)c2cc1OC`, “inactive”; for `CN(C)CCCNc1nc(-c2ccc(Cl)cc2)nc2ccccc12`, “inactive”.
Regarding `c1ccc(-c2nnc(SCc3nc4ccccc4[nH]3)o2)cc1`, the outcome was inactive.
For `Cn1c(C(=O)NCCN2CCCCCC2)cc2c(=O)n(C)c3ccccc3c21` the value was “inactive”.
For `O=c1c2ccccc2oc2ccc(NCCCN3CCOCC3)cc12` the value was “inactive”; for `CCN(CC)CCNc1nc2cc(OC)c(OC)cc2c2nc(-c3ccccc3)nn12`, “inactive”.
Under `OCCNc1nc(Nc2ccc(O)cc2)nc2ccccc12` stands “inactive”; under `c1ccc2c(c1)[nH]c1c(N3CCN(C4CCCCC4)CC3)ncnc12`, “inactive”.
As to `Cc1ccc(-c2nc(NCCCN(C)C)c3ccccc3n2)cc1`, the outcome was inactive.
For `CCN1CCN(c2cc(C)c3cc(NC(=S)N4CC(C)CC(C)C4)ccc3n2)CC1` (centres undefined) the value was “inactive”.
For `OCCCNc1c2ccccc2nc2ccccc12` the value was “inactive”; for `C(=C/c1nccc2c1[nH]c1ccccc12)/c1ccc2c(c1)OCO2`, “inactive”; for `Nc1c(C(=O)NCCN2CCOCC2)c2nc3ccccc3nc2n1-c1ccccc1`, “inactive”.
Under `COc1cc(-c2cnc3c(NC=O)cc(-c4cccc(C(=O)NCCN(C)C)c4)cn23)cc(OC)c1OC` stands “inactive”.
Regarding `CN(C)CCN(C(=O)c1ccco1)c1nc2cc3c(cc2s1)OCCO3`, the molecule was classed as inactive.
